A number with no mark means an inactive call. Records with an inconclusive call do not appear. Where a call stands in place of a potency, no number is given. Active and inactive are the calls of the source. Unless noted, calls come from the whole dose curve.
Legend:
[1] = Nuclear factor erythroid 2-related factor 2/antioxidant responsive element (Nrf2/ARE) small molecule agonists: qHTS cell viability counter screen in human keratinocytes (AID 1919968; active = well fitted curve in the direction sought with a large enough effect in the repeat runs; an effect the other way counts as inactive or inconclusive; note: nearly all actives have a fitted effect of over 55% in size; note: potency is the fitted concentration of half-maximal effect)
How it was run: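 In human HaCaT keratinocytes stably expressing an ARE-driven luciferase, compound exposure lasted 23 h at 37 C under 5% CO2. Viable cells are quantified with a protease-based fluorogenic reagent (CellTiter-Fluor) read 1 h after addition.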

[2] = Nuclear factor erythroid 2-related factor 2/antioxidant responsive element (Nrf2/ARE) small molecule agonists: luciferase reporter gene qHTS assay in human keratinocytes (AID 1919969); note: nearly all actives have a fitted effect of over 35% in size; note: potency is the fitted concentration of half-maximal effect
[3] = target: Gonadotropin-releasing hormone receptor (Homo sapiens) (UniProt P30968); experiment: Human gonadotropin-releasing hormone receptor (GnRHR) small molecule agonists, calcium flux assay in GnRHR-HEK293 cells (AID 1920063); note: nearly all actives have a fitted effect of over 35% in size; note: potency is the fitted concentration of half-maximal effect
How it was run: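 Intracellular calcium rise is the read-out: engineered human GnRHR HEK293 cells, dye-loaded, are exposed to DMSO-dissolved compounds and fluorescence at Ex/Em 480/540 is tracked for 3 min.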

[4] = target: KiSS-1 receptor (Homo sapiens) (UniProt Q969F8); experiment: Human kisspeptin (KISS1R) small molecule agonists, calcium flux assay in KISS1R-HEK293 cells (AID 1920064; active = well fitted curve in the direction sought with a large enough effect in the repeat runs; an effect the other way counts as inactive or inconclusive)
How it was run: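 Concentration-response testing used 15 concentrations in triplicate on human KISS1R-expressing HEK293 cells. Calcium-dependent fluorescence (Ex/Em 480/540) was followed kinetically for 3 min after compound transfer.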

[5] = G protein-coupled receptor (GPCR) small molecule agonists, calcium flux assay: HEK293 wild type cell line counter screen (AID 1920065)
How it was run: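 Fluorescence intensity signals activation. After overnight (18 h) culture and a 1 h calcium dye load at 37 C, compounds are added by pin tool and the plate read at 480/540 nm for 3 min in 1 s steps.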

[6] = p53 small molecule agonists, cell-based qHTS assay with rat liver microsomes (AID 1963578)
How it was run: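 Fluorescence from a beta-lactamase reporter under a p53 response element was measured after cells had been incubated 16 h at 37 C with test compound and rat liver microsomes plus NADPH (0.5 mg/mL final each).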

[7] = p53 small molecule agonists, cell-based qHTS assay with human liver microsomes: qHTS cell viability counter screen (AID 1963579); note: nearly all actives have a fitted effect of over 45% in size
How it was run: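 Seed p53RE-bla cells at 4,000 per well; incubate 5 h at 37 C; add compound, human liver microsomes and NADPH; incubate 16 h at 37 C; add CellTiter-Glo; after 30 min at room temperature, read luminescence.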

[8] = p53 small molecule agonists, cell-based qHTS assay with rat liver microsomes: qHTS cell viability counter screen (AID 1963580); note: nearly all actives have a fitted effect of over 45% in size
How it was run: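 Luminescent ATP readout (CellTiter-Glo, 30 min at room temperature) reports viability of p53RE-bla HCT-116 cells after 16 h at 37 C with test compounds under metabolic activation by rat liver microsomes and NADPH at 0.5 mg/mL final each.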

[9] = p53 small molecule agonists, cell-based qHTS assay: qHTS cell viability counter screen (AID 1963581); note: nearly all actives have a fitted effect of over 45% in size
How it was run: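 Luminescence from CellTiter-Glo, reflecting ATP content, serves as the cytotoxicity measure; it is taken after the 2 h reporter substrate step in HCT-116 p53RE-bla cells dosed for 16 h at 37 C.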

[10] = p53 small molecule agonists, cell-based qHTS assay (AID 1963582; active = well fitted activation curve with a large enough effect in the signal ratio in the repeat runs, not every such curve was filed as active; the % refers to the signal ratio)
How it was run: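 After plating, p53RE-bla cells sat 5 h in the incubator; compounds or DMSO vehicle were pinned in; a 16 h incubation at 37 C followed; FRET substrate was added and, 2 h later at RT, fluorescence was measured.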

[11] = target: 5-hydroxytryptamine receptor 2A (Homo sapiens) (UniProt P28223); experiment: 5-hydroxytryptamine receptor 2A (HTR2A) small molecule antagonists, cell-based qHTS assay (AID 1963586); note: nearly all actives have a fitted effect of over 45% in size; note: potency is the fitted concentration of half-maximal effect
How it was run: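 CHO cells stably expressing human HTR2A were plated for 18 h at 37 C, then loaded with calcium dye for 1 h. Compounds were preincubated 5 min at room temperature before DOI (4 nM solution) was added. Kinetic fluorescence was read for 3 min.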

[12] = target: 5-hydroxytryptamine receptor 2A (Homo sapiens) (UniProt P28223); experiment: 5-hydroxytryptamine receptor 2A (HTR2A) small molecule agonists, cell-based qHTS assay (AID 1963587); note: nearly all actives have a fitted effect of over 30% in size
How it was run: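 HTR2A-CHO cells, plated 18 h at 37 C/5% CO2, dye-loaded 1 h at 37 C; compounds in DMSO added by pin tool (agonist mode). Intracellular calcium flux read as kinetic fluorescence on FDSS over 2 min at 1 s intervals.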

[13] = target: Muscarinic acetylcholine receptor M1 (Homo sapiens) (UniProt P11229); experiment: Cholinergic receptor muscarinic 1 (CHRM1) small molecule antagonists, cell-based qHTS assay (AID 1963588); note: nearly all actives have a fitted effect of over 40% in size
How it was run: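 Compounds were tested at 15 concentrations in three independent runs. Dye-loaded CHRM1-CHO cells were exposed 5 min at room temperature before stimulation by acetylcholine added at 50nM. Intracellular calcium was read kinetically on FDSS for 3 min.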

[14] = cAMP Responsive Elements (CRE) small molecule antagonists, cell-based qHTS assay (AID 1963591; active = well fitted inhibition curve with a large enough effect in the signal ratio in the repeat runs, not every such curve was filed as active; the % refers to the signal ratio)
How it was run: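 Stimulation used NKH477 at a final 0.25 uM for 3 h in compound-treated CRE-bla HEK293T cells, seeded 18 h beforehand. Reporter activity was measured with LiveBLAzer B/G FRET substrate after 2 h at room temperature.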

[15] = target: D(2) dopamine receptor (Homo sapiens) (UniProt P14416); experiment: Dopamine D2 receptor (DRD2) small molecule agonists, cell-based qHTS assay (AID 1963594); note: nearly all actives have a fitted effect of over 35% in size; note: potency is the fitted concentration of half-maximal effect
How it was run: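 HEK293 cells stably expressing DRD2 were cultured 24 h at 37 C, then given Ro20-1724 (0.1 mM final) and compounds for 10 min at room temperature. NKH477 (200nM) was then added for 30 min. cAMP was read by HTRF.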

[16] = target: D(2) dopamine receptor (Homo sapiens) (UniProt P14416); experiment: Dopamine D2 receptor (DRD2) small molecule antagonists, cell-based qHTS assay (AID 1963595; active = well fitted inhibition curve with a large enough effect in the signal ratio in the repeat runs, with a control signal flat; the % refers to the signal ratio; note: potency is the fitted concentration of half-maximal effect)
How it was run: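 Antagonist mode in DRD2-HEK293 cells: after compound addition with 0.1 mM Ro20-1724, cells received quinpirole (12 nM) and NKH477 (200 nM) for 30 min at room temperature; HTRF cAMP read after 1 h detection.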

[17] = target: Muscarinic acetylcholine receptor M1 (Homo sapiens) (UniProt P11229); experiment: Cholinergic receptor muscarinic 1 (CHRM1) small molecule agonists, cell-based qHTS assay (AID 1963589); note: nearly all actives have a fitted effect of over 35% in size
How it was run: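 Fluorescent calcium dye reports M1 activation in stably transfected CHO cells. Compounds, 15 concentrations, added after 1 h dye loading at 37 C; kinetic reading at 1 sec intervals.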

[18] = cAMP Responsive Elements (CRE) small molecule agonists, cell-based qHTS assay (AID 1963590)
How it was run: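 Compound exposure lasted 3 h at 37 C/5% CO2 in CRE-bla HEK 293T cells grown in assay medium with 10% dialyzed FBS and 25 mM HEPES. Reporter signal came from LiveBLAzer B/G FRET substrate, 2 h, room temperature.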

[19] = target: Beta-2 adrenergic receptor (Homo sapiens) (UniProt P07550); experiment: Adrenergic beta2 receptor (ADRB2) small molecule antagonists, cell-based qHTS assay (AID 1963592); note: series mostly up to about 92 µM; nearly all actives have a fitted effect of over 50% in size
How it was run: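 Assay format: CHO-ADRB2 cells, 18-20hr seeding at 37C/5% CO2, then compound plus 1nM isoproterenol agonist mix for 0.5hr RT. Homogeneous time-resolved fluorescence cAMP detection after 1hr, expressed as 665/615 nm ratio.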

[20] = p53 small molecule agonists, cell-based qHTS assay with human liver microsomes (AID 1963577)
How it was run: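 Cells carrying a p53-responsive bla reporter were rested 5 h (37 C, 5% CO2) before compound transfer. Human liver microsomes plus NADPH, 0.5 mg/mL final apiece, supplied metabolism during the 16 h 37 C exposure.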

5-hydroxytryptamine receptor 2A (Homo sapiens), sequence (P28223 whole entry, looked up): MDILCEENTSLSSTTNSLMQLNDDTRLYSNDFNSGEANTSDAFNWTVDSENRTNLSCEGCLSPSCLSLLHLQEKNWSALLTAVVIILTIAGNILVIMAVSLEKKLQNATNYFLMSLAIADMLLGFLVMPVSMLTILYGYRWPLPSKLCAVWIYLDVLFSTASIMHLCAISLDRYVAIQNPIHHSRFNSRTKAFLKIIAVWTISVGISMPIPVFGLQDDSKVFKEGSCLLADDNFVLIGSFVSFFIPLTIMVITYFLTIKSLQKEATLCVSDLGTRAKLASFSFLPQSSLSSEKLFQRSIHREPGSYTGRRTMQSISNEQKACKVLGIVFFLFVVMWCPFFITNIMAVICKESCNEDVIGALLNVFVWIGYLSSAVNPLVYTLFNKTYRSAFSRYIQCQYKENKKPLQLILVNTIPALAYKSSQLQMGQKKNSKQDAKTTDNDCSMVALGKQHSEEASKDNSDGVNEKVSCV
D(2) dopamine receptor (Homo sapiens), sequence (P14416 whole entry, looked up): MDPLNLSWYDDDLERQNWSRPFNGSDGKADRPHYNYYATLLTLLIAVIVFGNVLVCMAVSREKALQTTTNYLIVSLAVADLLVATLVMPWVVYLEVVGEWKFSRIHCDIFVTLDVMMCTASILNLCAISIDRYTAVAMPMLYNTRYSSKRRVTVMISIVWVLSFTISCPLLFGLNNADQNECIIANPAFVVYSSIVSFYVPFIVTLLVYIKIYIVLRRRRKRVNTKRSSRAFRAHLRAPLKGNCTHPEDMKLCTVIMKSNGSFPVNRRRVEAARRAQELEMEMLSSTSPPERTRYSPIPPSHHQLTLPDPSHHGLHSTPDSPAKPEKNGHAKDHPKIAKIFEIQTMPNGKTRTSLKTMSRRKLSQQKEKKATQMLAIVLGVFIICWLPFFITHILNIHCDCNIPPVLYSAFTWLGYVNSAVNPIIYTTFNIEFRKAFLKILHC
Beta-2 adrenergic receptor (Homo sapiens), sequence (P07550 whole entry, looked up): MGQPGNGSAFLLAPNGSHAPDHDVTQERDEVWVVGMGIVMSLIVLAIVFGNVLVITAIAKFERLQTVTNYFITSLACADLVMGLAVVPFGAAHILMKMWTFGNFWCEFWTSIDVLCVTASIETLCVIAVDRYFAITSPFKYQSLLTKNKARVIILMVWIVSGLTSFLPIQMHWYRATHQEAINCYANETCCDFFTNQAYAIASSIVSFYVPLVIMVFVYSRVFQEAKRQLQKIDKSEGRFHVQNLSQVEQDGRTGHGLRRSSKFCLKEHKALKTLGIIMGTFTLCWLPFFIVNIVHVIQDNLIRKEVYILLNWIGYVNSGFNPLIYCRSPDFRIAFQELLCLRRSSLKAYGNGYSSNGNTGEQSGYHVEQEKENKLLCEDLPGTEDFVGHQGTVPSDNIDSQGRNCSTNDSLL
Muscarinic acetylcholine receptor M1 (Homo sapiens), sequence (P11229 whole entry, looked up): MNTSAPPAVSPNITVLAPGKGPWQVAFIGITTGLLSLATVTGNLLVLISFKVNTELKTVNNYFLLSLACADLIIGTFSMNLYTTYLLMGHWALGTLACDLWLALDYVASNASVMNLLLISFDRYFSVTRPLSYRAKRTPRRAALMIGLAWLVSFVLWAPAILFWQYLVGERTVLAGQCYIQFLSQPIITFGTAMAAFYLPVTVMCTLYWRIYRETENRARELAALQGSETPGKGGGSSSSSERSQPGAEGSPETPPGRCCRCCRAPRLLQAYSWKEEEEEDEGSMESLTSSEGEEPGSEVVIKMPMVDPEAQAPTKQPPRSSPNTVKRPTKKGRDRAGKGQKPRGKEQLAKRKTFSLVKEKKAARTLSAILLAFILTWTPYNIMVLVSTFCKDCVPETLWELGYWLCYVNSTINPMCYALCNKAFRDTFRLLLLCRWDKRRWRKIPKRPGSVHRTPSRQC
KiSS-1 receptor (Homo sapiens), sequence (Q969F8 whole entry, looked up): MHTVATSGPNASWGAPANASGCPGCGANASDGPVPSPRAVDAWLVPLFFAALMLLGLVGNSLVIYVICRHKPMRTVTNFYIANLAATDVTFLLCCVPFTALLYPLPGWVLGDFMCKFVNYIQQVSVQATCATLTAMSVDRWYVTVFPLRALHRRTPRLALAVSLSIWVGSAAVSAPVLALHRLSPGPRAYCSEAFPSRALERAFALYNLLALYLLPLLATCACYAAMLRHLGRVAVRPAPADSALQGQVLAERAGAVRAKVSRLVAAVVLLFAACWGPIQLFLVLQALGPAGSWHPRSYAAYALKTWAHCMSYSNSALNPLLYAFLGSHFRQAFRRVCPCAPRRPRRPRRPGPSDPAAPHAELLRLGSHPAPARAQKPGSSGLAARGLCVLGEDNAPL
Gonadotropin-releasing hormone receptor (Homo sapiens), sequence (P30968 whole entry, looked up): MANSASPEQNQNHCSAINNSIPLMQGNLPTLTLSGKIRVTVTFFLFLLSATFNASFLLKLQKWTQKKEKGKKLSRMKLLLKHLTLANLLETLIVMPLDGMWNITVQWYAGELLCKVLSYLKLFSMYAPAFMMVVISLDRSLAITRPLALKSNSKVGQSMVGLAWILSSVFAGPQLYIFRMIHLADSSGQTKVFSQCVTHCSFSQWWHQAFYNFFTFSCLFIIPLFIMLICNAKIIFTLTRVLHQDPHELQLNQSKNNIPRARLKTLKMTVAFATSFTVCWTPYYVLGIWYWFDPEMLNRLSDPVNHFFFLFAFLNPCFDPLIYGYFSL

Row | Compound | Potency [1] | Potency [2] | Potency [3] | Potency [4] | Potency [5] | Potency [6] | Potency [7] | Potency [8] | Potency [9] | Potency [10] | Potency [11] | Potency [12] | Potency [13] | Potency [14] | Potency [15] | Potency [16] | Potency [17] | Potency [18] | Potency [19] | Potency [20]
1 | CNCC(=O)c1ccc(O)c(O)c1 | inactive | inactive | 5.35 µM (active) | inactive | inactive | inactive | inactive | inactive | inactive | inactive | inactive | inactive | inactive | inactive | 26.6 µM (active) | 26.6 µM (active) |  |  |  | 
2 | COc1ccc([N+](=O)[O-])cc1O | inactive | inactive | inactive | inactive | inactive | inactive | inactive | inactive | inactive | inactive | inactive | inactive | inactive |  | inactive | inactive | inactive | inactive | inactive | 
3 | N#CCCSCCC#N | inactive | inactive | inactive | inactive | inactive |  | inactive |  | inactive | inactive | inactive |  | inactive |  | inactive | inactive | inactive | inactive | inactive | inactive
4 | Oc1ccccc1Br | inactive | inactive | inactive | inactive | inactive | inactive | inactive | inactive | inactive | inactive | inactive | inactive | inactive |  | inactive | inactive | inactive | inactive | inactive | 
5 | CN1CCc2cc(Cl)c(O)cc2[C@H]2c3ccccc3CC[C@@H]21 | inactive | inactive | inactive | inactive | inactive | inactive | inactive | inactive | inactive | inactive | 0.0326 µM (active) | inactive | inactive | inactive | inactive |  | inactive |  |  | 
6 | CC(C)(C)c1ccc(OP(=O)(Oc2ccccc2)Oc2ccccc2)cc1 | inactive | inactive | inactive | inactive | inactive |  | inactive |  | inactive | inactive | 8.45 µM (active) |  |  | inactive | inactive | inactive | inactive | inactive | inactive | inactive
7 | CC(=O)c1ccc(-c2ccccc2)cc1 | inactive | inactive | inactive | inactive | inactive | inactive | inactive | inactive | inactive | inactive |  |  | inactive | inactive | inactive | inactive | inactive | inactive | inactive | 
8 | COc1cc(CCN)cc(OC)c1OC | inactive | inactive | inactive | inactive | inactive | inactive | inactive | inactive | inactive | inactive | 0.182 µM (active) |  | inactive | inactive | inactive | inactive | inactive | inactive |  | 
9 | CC(C)N(Cc1ccccc1)C(=O)C(C)(C)C | inactive | inactive | inactive | inactive | inactive | inactive | inactive | inactive | inactive | inactive | inactive | inactive |  | inactive |  | inactive | inactive | inactive | inactive | 
10 | C=CC(=O)OCCCCOC(=O)C=C | 61.1 µM (active) | 24.3 µM (active) | inactive | inactive | inactive | inactive | inactive | inactive | inactive | inactive | inactive | inactive | inactive |  | inactive | inactive |  |  | inactive | 
11 | CCCCP(CCCC)CCCC | inactive | inactive | inactive | inactive | inactive | inactive | inactive | inactive | inactive | inactive | inactive | inactive | inactive | inactive | inactive | inactive | inactive |  | inactive | 
12 | Clc1ccc(-c2ccccc2)cc1 | inactive | inactive | inactive | inactive | inactive | inactive | inactive | inactive | inactive | inactive | inactive | inactive |  | inactive | inactive |  | inactive | inactive | inactive | 
13 | CC(C1CC1)C(O)(Cn1cncn1)c1ccc(Cl)cc1 (centres undefined) | inactive | inactive | inactive | inactive | inactive | inactive | inactive | inactive | inactive | inactive | inactive | inactive | inactive |  | inactive |  | inactive | inactive | inactive | 
